According to PubChem BioAssay (NCI):
Compounds without any hit were thinned out: in the full panel of roughly 79,000, 15% have a hit. No stated cut-off is given here; in the data, active means growth inhibition above about 70%; inactive means the rest.

What was measured:
[1] = NCI Yeast Anticancer Drug Screen. Data for the rad50 strain (AID 155);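 further: 0% = growth of vehicle-only cultures of the same strain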; conditions: S. cerevisiae rad50 strain growth inhibition; at 50.0 µM; hits give high values
Outline: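 Relative growth inhibition (compound vs vehicle) was measured in yeast with a defined repair-gene alteration.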

[2] = NCI Yeast Anticancer Drug Screen. Data for the mec2-1 strain (AID 157); conditions: S. cerevisiae mec2-1 strain, at 50.0 µM, hits give high values
Outline: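 Strain: mec2-1 (DNA repair/cell cycle alteration). Compound exposure, then growth measured; inhibition expressed relative to vehicle.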

[3] = NCI Yeast Anticancer Drug Screen. Data for the sgs1 mgt1 strain (AID 161);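 further: 0% = growth of cultures given vehicle only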; conditions: S. cerevisiae sgs1 mgt1 strain, at 50.0 µM, hits give high values
Outline: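 Mutant yeast exposed to compound; growth scored against vehicle-only wells.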

[4] = NCI Yeast Anticancer Drug Screen. Data for the cln2 rad14 strain (AID 165);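 further: 0% = growth equal to vehicle treated cultures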; conditions: S. cerevisiae cln2 rad14 strain, at 50.0 µM, hits give high values
Outline: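 Compounds are applied to the cln2 rad14 yeast strain, and growth is then compared with that of vehicle-treated cultures to give inhibition.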

[5] = NCI Yeast Anticancer Drug Screen. Data for the bub3 strain (AID 167); conditions: S. cerevisiae bub3 mutant strain, at 50.0 µM, hits give high values
Outline: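 Screening used yeast with an engineered genetic alteration affecting cell cycle control. Compound-exposed cultures were compared with vehicle cultures, and reduced growth was taken as inhibition.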

[6] = NCI Yeast Anticancer Drug Screen. Data for the mlh1 rad18 strain (AID 175); conditions: S. cerevisiae mlh1 rad18 strain growth inhibition; at 50.0 µM; hits give high values
Outline: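 Read-out is yeast growth inhibition, calculated against vehicle-only controls. The compound was applied to a strain engineered with DNA damage repair alterations.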

Measured: growth inhibition

Oc1ccc(Br)cc1C(=S)N1CCOCC1
inactive: [1] 9.3% | [2] 18.4% | [3] 4.45% | [4] 3.6% | [5] -10.1% | [6] 37.2%

COC(=O)[C@]1(C)CCC[C@]2(C)c3cc(Br)c(C(C)C)cc3CC[C@H]12
inactive: [1] -18.6% | [2] -9.25% | [3] -6.3% | [4] -44.5% | [5] -4.55% | [6] -1.8%

O=C(O)C12CC3(C(=O)O)CC(C(=O)O)(CC(C(=O)O)(C1)C3=O)C2=O
inactive: [1] -11.3% | [2] 13.4% | [3] -24.4% | [4] -4.15% | [5] -28.1% | [6] 17.3%

CCC(C(=O)O)C(=O)O
inactive: [1] -16.9% | [2] -38.4% | [3] -23.7% | [4] 14.3% | [5] -7.75% | [6] 10.3%

CN(C)C1=NS(=O)(=O)N=C(N(C)c2ccccc2)O1
inactive: [1] 14.5% | [2] 6.65% | [3] 6.45% | [4] 16.8% | [5] 8.15% | [6] 10.5%

NC(Cc1ccccc1)C(=O)Nc1cccnc1 (stereo unspecified)
inactive: [1] -17.4% | [2] 15.2% | [3] 7.75% | [4] -44.6% | [5] 15.8% | [6] -5.75%

COc1cc(CC2C(=O)OCC2C2(c3ccc4c(c3)OCO4)SCCCS2)cc(OC)c1OC (stereo unspecified)
inactive: [1] 10.4% | [2] 8.3% | [3] 0.15% | [4] 27.5% | [5] 3.2% | [6] 26.8%

N=C(N)Sc1cc(O)c2ccccc2c1O
inactive: [1] -33% | [2] -6.45% | [3] -28.1% | [4] -45.8% | [5] 4.1% | [6] -2%

Cc1cc(-c2ccccc2)c(C#N)c(=O)[nH]1
inactive: [1] -4.5% | [2] 12.2% | [3] -10.8% | [4] -14.8% | [5] 3.65% | [6] -7.35%

O=c1[nH]nc(Cc2ccccc2)n1/N=C\c1ccccc1
inactive: [1] -38.6% | [2] -20.6% | [3] -28.1% | [4] -11.3% | [5] -16.1% | [6] -43.2%

CC1(C)OC2OC(COC(=O)c3ccccc3)C(N3C(=O)c4ccccc4C3=O)C2O1 (stereo unspecified)
inactive: [1] 58.2% | [2] 9% | [3] 64.1% | [4] 30.1% | [5] 40.4% | [6] 49%

CC(=O)OC(C(=O)Nc1ccc(Br)cc1)c1ccccc1 (stereo unspecified)
inactive: [1] 4.7% | [2] -3.95% | [3] -4.75% | [4] -35.5% | [5] 11.6% | [6] -6.65%

COC(=O)C(Cc1c[nH]c2ccccc12)NC(=O)C(Cc1cnc[nH]1)NC(=O)C1CCC(=O)N1C(=O)OCc1ccccc1 (stereo unspecified)
inactive: [1] -10.2% | [2] -3.55% | [3] -2% | [4] -2.35% | [5] -1.35% | [6] -5.1%

O=C(Nc1ccc(N=C=S)cc1Cl)c1ccc2ccccc2c1O
inactive: [1] 15.6% | [2] 14.3% | [3] 6.75% | [4] 12.6% | [5] 4.05% | [6] 8.25%

O=[N+]([O-])c1ccc(-c2nnn(C3CC3)c2N2CCCCC2)cc1
inactive: [1] -7.85% | [2] -5.6% | [3] -3.4% | [4] -0.5% | [5] -4.35% | [6] 5.15%

Cc1ccncc1.[O]=[Ge].[O]=[Ge].[O]=[Ge].[O]=[Ge].[O]=[Ge].[O]=[Ge][OH].[O]=[Ge][OH]
inactive: [1] -27.3% | [2] -35.4% | [3] -42.5% | [4] -23.1% | [5] -24.8% | [6] -30.1%

CCNC(=O)OCCN1C(=O)C2C3CCC(O3)C2C1=O (stereo unspecified)
inactive: [1] 5.25% | [2] 11.4% | [3] 22.1% | [4] 3.35% | [5] 8.5% | [6] 12.8%

CCN(CC)C(=O)C1CC=CCC1C(=O)O (stereo unspecified)
inactive: [1] 41.3% | [2] 19.3% | [3] 23.9% | [4] -38.5% | [5] 1.85% | [6] 30.1%

CSc1nc(C)cc(Nc2ccc(O)c(CN3CCOCC3)c2)n1
inactive: [1] 6.1% | [2] -3.25% | [3] -22% | [4] -33.1% | [5] -52% | [6] 9.4%

COCOS(C)(=O)=O
inactive: [1] -4.05% | [2] -14.3% | [3] -2.85% | [4] 4.8% | [5] 9.4% | [6] -3.65%

CC1=C(c2cc(C(=O)Nc3cccc(Cl)c3)nc(NC#N)n2)Sc2ccccc2N1
inactive: [1] 25.6% | [2] 0.9% | [3] -0.7% | [4] 16.4% | [5] 4.75% | [6] 33.5%

CCOC(=O)/N=c1/nc2ccn(C)c2c(NC(=O)OCC)s1
inactive: [1] 15.1% | [2] -3.5% | [3] -5% | [4] 11% | [5] 7.9% | [6] -15.8%

Cc1ccnc2c1NC(=O)c1cccnc1N2C1CC1
inactive: [1] 2.35% | [2] -1.95% | [3] -8.6% | [4] -9.35% | [5] 6% | [6] 20.8%

COC(=O)C(=O)C1(c2ccccc2)CCCC(CN(C)C)=C1O (stereo unspecified)
inactive: [1] 3.35% | [2] -0.15% | [3] 2.65% | [4] -4.95% | [5] -2.65% | [6] -12.7%

NCC(O)CSc1ccccc1 (stereo unspecified)
inactive: [1] -10.6% | [2] 4.15% | [3] -6.85% | [4] -16.7% | [5] -1.3% | [6] -6.8%

COC1CC(N=[N+]=[N-])C(OS(C)(=O)=O)C(C)O1 (stereo unspecified)
inactive: [1] -2.35% | [2] 22.1% | [3] 1.7% | [4] 3.7% | [5] -9% | [6] 14.8%

O=P(O)(c1ccccc1Br)c1ccccc1Br
inactive: [1] 43.5% | [2] 10.6% | [3] 28% | [4] 26.2% | [5] 4.65% | [6] 20.2%

O=C1c2ccccc2C(=O)c2cc(N=Nc3c(O)ccc4ccccc34)ccc21
inactive: [1] 2.05% | [2] 35.9% | [3] -6% | [4] 4.25% | [5] 2.7% | [6] 2.1%

O=C(Nc1ccccc1C(=O)N/N=C/c1ccc(Cl)cc1)c1ccccc1Cl
inactive: [1] 49.2% | [2] 27.9% | [3] 22.6% | [4] 29.6% | [5] 42.1% | [6] 25.8%

Cc1nc(C)c(N2CCN(C(=O)O)CC2)c(=O)[nH]1
inactive: [1] -23.6% | [2] -10.9% | [3] -16% | [4] 9.85% | [5] 5.15% | [6] -58.4%

CC(=O)Nc1ccc(/C=N/NC(N)=O)cc1
inactive: [1] 16.4% | [2] 11.6% | [3] 19.8% | [4] 8.55% | [5] -0.7% | [6] 9.35%

COc1ccc(/C=C2\N=C(N3CCOCC3)NC2=O)cc1
inactive: [1] -4.15% | [2] 7.25% | [3] 10.4% | [4] -13.8% | [5] -3.4% | [6] -43.8%

C(=C\C(Sc1ccccc1)c1ccccc1)/NNC1=NC(c2ccccc2)C(c2ccccc2)=NN1 (stereo unspecified)
inactive: [1] -22.4% | [2] -8.6% | [3] -42.8% | [4] -4.35% | [5] -19.9% | [6] -3.55%

NC(=O)c1nc(N)nc(N)c1[N+](=O)[O-]
inactive: [1] -10.8% | [2] -15.1% | [3] -16.1% | [4] -18.8% | [5] -21.9% | [6] -18.9%

CCOC(=O)c1c[nH]c2cc(Cl)ccc2c1=O
inactive: [1] 3.85% | [2] 30.5% | [3] 9.65% | [4] 7.9% | [5] 15.3% | [6] -12.9%

CCOC(=O)/C=C\SCCC(=O)O
inactive: [1] 10.1% | [2] 11.1% | [3] 15.8% | [4] 25.9% | [5] 27.1% | [6] 41.9%

O=C1CSC(c2ccc(Cl)c([N+](=O)[O-])c2)N1c1nncs1 (stereo unspecified)
inactive: [1] 7.9% | [2] 4.6% | [3] 24.2% | [4] 12.7% | [5] 10% | [6] 25.1%

C=C(C)CNC(C)=O
inactive: [1] -7.75% | [2] 3% | [3] 0% | [4] 0% | [5] 3.4% | [6] 1.95%

CN(C)CCOc1ccccn1
inactive: [1] 9.45% | [2] -27.4% | [3] -5.35% | [4] 7.75% | [5] -21.7% | [6] 0.3%

O=c1[nH]cc(S)c(=O)[nH]1
inactive: [1] 15.8% | [2] -28.4% | [3] -15.4% | [4] -9.35% | [5] -9.7% | [6] -0.35%

c1ccc(CCNCc2ccc(CNCCc3ccccc3)cc2)cc1
inactive: [1] -5.75% | [2] -23.9% | [3] -12.2% | [4] 5.05% | [5] -0.25% | [6] 3.45%
